# Reference: PubChem BioAssay (NCI)
# About 83,000 compounds went through this panel and 20% of them were active in at least one assay; those are over-represented in the sample as a whole.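 Negative percent growth values reflect cell death: -40 means 40% of the cells present at the start died, and -100 means all died.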 A number with no mark means an inactive call. The source made the active and inactive calls. Rule for the calls: active = growth percent below 10; inactive = the rest.
# System: HL-60(TB) leukemia
# Test: NCI-60 one-dose screen, 48 h (100 = growth as untreated, 0 = no growth, -100 = all killed)
# Details: 10 µM unless noted
row,SMILES,growth
1,COC1CC(N)C2OC(c3ccccc3)OCC2O1 (centres undefined),102%
2,Fc1ccc(-c2cnc3nonc3n2)c(F)c1,7.84% (active)
3,O=C(CCl)Nc1cc(O)c2c(c1)C(=O)c1cccc(O)c1C2=O,-44.4% (active)
4,O=C1c2c(c3c4cc(F)ccc4oc3c3[nH]c4ccccc4c23)C(=O)N1O,41.8%
5,CNC1=C(Br)C(=O)c2c(C(=O)OC)c(C)nc(C)c2C1=O,24.5%
6,CC(=O)N(CCCCCCN(C(C)=O)C(C)=O)C(C)=O,108% [100 µM]
7,CC1=C(Cl)C(=O)c2cc(C)ccc2C1=O,117%
8,Cc1cc(C(O)CN(C)C)cc2c1ccc1cc(C(C)C)ccc12 (centres undefined),-52.8% (active)
9,CNC(=O)c1c(NC(=O)c2ccc(C(C)C)cc2)sc2c1CCC(=O)C2,-13.9% (active)
10,OCCN1CCCN(CCCN2c3ccccc3Sc3ccc(C(F)(F)F)cc32)CC1,45%
11,COc1ccc(-c2nn(-c3cccc(Cl)c3)cc2C2CC(c3ccccc3)=NN2C(C)=O)cc1 (centres undefined),101%
12,CCSc1ccc(C2C(Br)C(=O)N2c2cc(OC)c(OC)c(OC)c2)cc1 (centres undefined),-9.14% (active)
13,O=C1CN(CCN2CC(=O)NC(=O)C2)CC(=O)N1,88%
14,COC(=O)c1c(C)nc(C)c2c1C(=O)C(Br)=C(NCCN1CCOCC1)C2=O,61.9%
15,CCCCCCCCCCCCCCCC(=O)OC[C@@]1(O)C[C@@]23CC[C@@H]4C(C)(C)[C@H](O)CC[C@@]4(C)[C@@H]2CC[C@H]1C3,101%
16,CCN(CC)c1ccc(/C=N\NC(=O)c2cccc(Nc3ccnc(C(F)(F)F)c3)c2)c(O)c1,69.2%
17,O=C1C=CC(=O)N1c1cccc2c1CCCC2,34.2%
18,c1cc(OCCN2CCCCC2)cc(-c2n[nH]c3ccc(-c4ncn[nH]4)cc23)c1,39%
19,COc1cc(/C=C/c2cc(/C=C/c3ccc(O)c(OC)c3)n(C(=O)Cc3ccccc3)n2)ccc1O,-9.93% (active)
20,CCCC(C)c1cc(Cc2cc(Cl)cc(Cl)c2O)c(O)c(Cc2cc(Cl)cc(Cl)c2O)c1 (centres undefined),4.98% (active)
21,C=C1C(=O)O[C@H]2[C@H]1CC/C(COC(=O)NCc1ccc(Cn3c(=O)sn(-c4ccc(C#N)cc4)c3=O)cc1)=C\CC[C@@]1(C)O[C@@H]21,-13.1% (active)
22,Cn1c(N2NC(=O)C(N=Nc3ccc(S(N)(=O)=O)cc3)C2=O)nc(-c2ccco2)c(C#N)c1=O (centres undefined),-41.4% (active)
23,C=CCn1c(SCC(=O)Nc2ccc(C(=O)/C=C/c3ccc(Cl)cc3)cc2)nnc1-c1ccc(Cl)c(Cl)c1,56.8%
24,CCOC(=O)/C(C#N)=C\Nc1ccc2ncnc(Nc3ccc(Cl)cc3Cl)c2c1,108%
